Abeta rescue = A-beta toxicity reversal in yeast; yeast expressing A-beta42, growth rescue, OD600, 48 h; response scale: 0% DMSO, 100% iron-clioquinol control; Potency, µM (titrated, usually from 46.1 µM), hits mostly activators; 0.063% of 410,000 active; AID 1347071; further: potency means the concentration at half of the fitted maximal effect; nearly all actives have a fitted effect of over 55% in size
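Yeast growth medium received pinned compounds, then yeast cells expressing toxic A-beta were added; plates incubated at 30 C for 48 hr. Growth read as absorbance at 600 nm, normalized to DMSO and equimolar FeCl3 plus clioquinol controls.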
FUS suppressor = suppressors of FUS proteinopathy in yeast; S. cerevisiae FUS-expressing, growth rescue, OD600, 24 h; Potency, µM (top dose mostly 76.6 µM), usual class: activators; 0.24% of 390,000 active;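 further: potency means the concentration at half of the fitted maximal effect; plate controls were DMSO vehicle for no effect and reference control for full effect; nearly all actives have a fitted effect of over 55% in size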
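Steps: raffinose overnight preculture; dilution to OD 0.005 in 2% galactose minimal medium; compound addition (concentration series); 24hr at 30C, 99% humidity; absorbance read at 600 nm.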
TDP43 rescue = rescues yeast growth from TDP-43 toxicity. AID 652104. TDP-43 expressing yeast growth rescue, BacTiter-Glo, 24 h. 1.8% of 410,000 active. Potency, µM (titrated, usually from 46.1 µM), without a hit: at the highest dose growth rescue (activation), usual class: activators; further: potency means the concentration at half of the fitted maximal effect; % of control where 0% means no effect; nearly all actives have a fitted effect of over 50% in size
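Yeast cells expressing TDP-43 under galactose induction are exposed to compounds for 24 hr at 30 deg C. BacTiter-Glo luminescence measures growth, so protective compounds score as activators.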
pAkt inh = blocks phosphorylation of Akt. Neuro2A IGF-stimulated pAkt S473 HTRF, 20 min; active compounds read low. activity change, % for hits at 50 µM. 0.32% of 360,000 active. AID 651550; in the data active means activity change below about -80%; inconclusive means mostly about -51% to -80%; further: on the % scale 0 is the no-effect control and ±100 the full control effect
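Neuro2A cells in DMEM with 0.5% FBS, overnight at 37 deg C, given compound at single 50 µM final, then IGF (6 nM final) for 20 min at 37 deg C. Lysed; phospho-Akt Ser473 by HTRF after 24 h, 665/615 ratio.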
aSyn rescue = alpha-synuclein toxicity inhibition in yeast. Yeast expressing alpha-synuclein, growth rescue, BacTiter-Glo, 24 h. Potency, µM (series often up to 46.1 µM), for the others: at the highest dose growth rescue (activation), most hits filed as activators. 0.14% of 370,000 active. AID 652106; further: potency means the concentration at half of the fitted maximal effect; % of control where 0% means no effect; nearly all actives have a fitted effect of over 65% in size
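Screening used galactose-induced yeast with toxic alpha-synuclein levels, exposed to compound for 24 hr at 30 deg C. Cell growth, read with BacTiter-Glo luminescence, gave the measured signal.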
An asterisk follows results filed as active; i = inactive; ? = inconclusive; / = not tested or not shown; [ ] = another dose, or the depositor's remark. An excerpt weighted towards active compounds, which were near 2.3% of everything screened. Unless noted, the call rests on the fitted dose curve; in most records, active means well fitted curve in the direction sought with a large enough effect; inconclusive means small, poorly fitted or top-dose-only effect, or another doubt; inactive means no such curve, though single readings can be large; an effect the other way counts as inactive or inconclusive.

SMILES	Abeta rescue	FUS suppressor	TDP43 rescue	pAkt inh	aSyn rescue
Fc1ccc2[nH]c3c(c2c1)CN(C(=S)NCc1ccccc1)CC3	?	i	16µM*	i	-28%
COc1ccc(-n2cc(C(=O)NCCc3ccc(C)cc3)c3ccccc3c2=O)cc1	i	i	18µM*	/	/
COC(=O)N1C(=O)[C@@](c2ccccc2)(C(C)C)N1C(=O)OC	i	i	?	i	-4%
O=C(Nc1cccnc1)C1Cc2c(-c3ccc4c(c3)OCO4)ccnc2O1 (configuration not stated)	i	i	-49%	i	-3%
CCC(C)N(C(=O)COc1ccccc1C(=O)NCc1ccccc1)C1CCS(=O)(=O)C1 (configuration not stated)	i	i	19%	i	5%
COc1cccc(N2CCN(C3CC(=O)N(c4ccc(F)c(Cl)c4)C3=O)CC2)c1 (configuration not stated)	i	i	13µM*	i	-7%
CCSc1ccccc1C(=O)N1CCN(c2nc3ccccc3s2)CC1	i	i	18µM*	/	/
S=C1NCN(Cc2ccco2)CN1CCc1ccccc1	14µM*	i	?	i	3%
COc1cccc(Cn2c(SCC(=O)N(C)c3ccccc3)nc3ccccc32)c1	i	?	18µM*	/	/
O=C1/C(=C\c2ccco2)SC(=S)N1c1ccc(O)cc1	i	i	21%	i	-2%
CCc1ccc(NC(=O)c2ccc3c(c2)c(C)c(C)n3Cc2ccccc2)cc1	i	i	-3%	/	/
CC(C)(C)C(=O)CSc1nc2ccsc2c(=O)n1Cc1ccccc1Cl	i	i	6%	/	/
CCOc1ccc(N2C(=O)CC(C(C)c3ccccc3)C2=O)cc1 (configuration not stated)	i	i	27%	i	9%
COc1ccc(C2(CNC(=O)CCC(=O)O)CCCC2)cc1	i	i	22%	-115%*	2%
Fc1ccc([C@@H]2Nc3ccccc3[C@@H]3C=CC[C@@H]32)cc1	13µM*	i	11%[9.22 µM]	/	/
Cc1ccc(N2CCN(C(=O)c3c4c(nc5ccccc35)C(=O)N(C3CCCCC3)C4)CC2)c(C)c1	i	i	7%	/	/
COc1ccc(NC(=O)CCS(=O)(=O)c2cc3c4c(c2)CCN4C(=O)CC3)c(OC)c1	i	i	3%	/	/
O=c1cc(-c2c(O)c3ccccc3n(Cc3ccccc3)c2=O)[nH][nH]1	i	?	-3%	i	3%
CN1N/C(=C\c2ccccc2)N=C2C(=O)N(C)C(=O)N=C21	/	/	/	/	-79%
CCc1c(C)c2ccc(O)c(CN3CCN(c4ccccc4)CC3)c2oc1=O	i	i	13%	/	/
CC1=C(C(=O)Nc2ccc([N+](=O)[O-])cc2)C(c2cccc(C(F)(F)F)c2)NC(=S)N1c1ccccc1 (configuration not stated)	i	10µM*	0%	i	-3%
O=C(Nc1nc(-c2ccc3c(c2)OCCO3)cs1)C1CCCC1	i	i	11µM*	i	-20%
O=C(/C=C/c1cccc([N+](=O)[O-])c1)NCCSCc1cccc(Cl)c1	i	i	22µM*	i	23%
O=C(CCCCn1c(=O)[nH]c2ccsc2c1=O)N1CCN(c2cccc(C(F)(F)F)c2)CC1	i	i	9%	/	/
Oc1c(C(c2ccccc2)N2CCN(c3cccc(Cl)c3)CC2)sc2nc(-c3ccco3)nn12 (configuration not stated)	i	i	12%	/	/
SMILES	Abeta rescue	FUS suppressor	TDP43 rescue	pAkt inh	aSyn rescue
Cc1ccc2ccc(C(Nc3ccccn3)c3ccccc3)c(O)c2n1 (configuration not stated)	i	i	?	i	16%
O=C(CSc1nc2ccccc2nc1Cc1ccc(Cl)cc1)N1CCCc2ccccc21	i	i	-40%	/	/
COC(=O)c1ccc(NC(=S)NC(=O)C2CCC2)cc1	8.9µM*	i	?	i	-7%
Brc1cc(Br)c2ncnc(N3CCCCC3)c2c1	i	i	14%	-82%*	1%
Cn1cc(Cl)c(/C(N)=N/OC(=O)c2ccccc2C(F)(F)F)n1	i	i	20µM*	i	3%
Nc1ccc2oc(CCc3ccccc3)nc2c1	i	i	18µM*	i	-1%
Clc1ccccc1-c1nnc2sc(-c3ccccn3)nn12	i	?	-7%	i	-5%
CC(=O)C(C(c1ccccc1)c1c[nH]c2ccccc12)[N+](=O)[O-] (configuration not stated)	?	i	13µM*	i	?
CC(C)(CC(=O)O)Cc1nc(-c2ccc(Cl)cc2)no1	i	i	32µM*	i	-3%
Oc1sc(C=Nc2ccc(F)cc2)c2ccccc12	i	i	0.63µM*	i	0%
CCC(=O)NC(=S)NNC(=O)c1ccc(OC)cc1	10µM*	i	20%	i	10µM*
Clc1ccccc1-c1cnc2sc(NCc3ccc4c(c3)OCO4)nn12	i	i	4µM*	i	7%
Cc1ccc(-n2ncc(C(=O)NC3CCCC3)c2C2CCN(C(=O)OC(C)(C)C)CC2)c(C)c1	?	i	13%	/	/
Cc1cc(C(=O)N2CCc3ccccc32)n(-c2ccccc2)n1	i	i	?	i	-1%
Cc1cc(C)cc(NS(=O)(=O)c2cnc(Cl)c(Cl)c2)c1	i	i	35µM*	i	15%
COc1ccc(C(=O)c2ccc(OC)c(OC)c2)cc1OC	i	i	12%	i	-1%
CCOC(=O)c1ccc(Oc2nc(NC(C)(C)C)nc(N(C)C)n2)cc1	i	i	22µM*	i	-15%
Cc1cccc(Oc2c(C=O)c3ccccc3n2C)c1	i	i	18µM*	i	-5%
O=C(CSc1cccc[n+]1[O-])c1cccs1	i	i	8%	i	5%
COc1cccc2c1Oc1ncccc1N(C(=O)Nc1cccc(Cl)c1)C2	i	i	16%	/	/
COc1cc(Nc2nc(SCc3ccccc3Cl)nc3ccccc23)cc(OC)c1	i	?	20µM*	/	/
CCCCCn1c(=O)[nH]c2cc(C(=O)NC(C)CC)ccc2c1=O (configuration not stated)	i	i	16%	/	/
CCOc1ccc(C(=O)c2cn(CC(=O)Nc3ccc4c(c3)OCCO4)c3ccc(F)cc3c2=O)cc1	i	i	20%	/	/

Screens as filed in PubChem.
